# Assay results as given in PubChem BioAssay (NCI).
# About 79,000 compounds went through this panel and 15% of them were active in at least one assay; those are over-represented in the sample as a whole. A number with no mark means an inactive call. Calls of active or inactive are those of the source. Cut-off read from the data, not from the text of the source: active = growth inhibition above about 70%; inactive = the rest.
# Experiment: NCI Yeast Anticancer Drug Screen. Data for the sgs1 mgt1 strain (AID 161);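 note: 0% = growth of cultures given vehicle only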
# Conditions: S. cerevisiae sgs1 mgt1 strain, at 50.0 µM, stronger effect = higher value
# Summary of the method: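 Read-out: growth inhibition vs vehicle controls. Cells: mutant yeast strain deficient in DNA damage repair.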
row,Structure (SMILES),growth inhibition
1,Oc1cc(CN2CCOCC2)c(O)c(CN2CCOCC2)c1CN1CCOCC1,10.3%
2,c1ccc2c(c1)c1ccccc1c1c3ccccc3c3ccccc3c21,-1.05%
3,Clc1ccc(SCCCCSc2ccc(Cl)cc2)cc1,7.7%
4,CCCCNC(=O)Oc1cccc2ccccc12,7.7%
5,NC(=O)C(=CN1C(=O)/C(=C/c2ccccc2O)SC1=S)C(N)=O,10.9%
6,COCC(C)(CO)CC(C)CO (configuration not stated),-0.15%
7,Cc1cn(C2CC3OP(=O)(OCc4ccccc4)OCC3O2)c(=O)[nH]c1=O (configuration not stated),16.1%
8,NC(=O)SCC(=O)Nc1ccc2cccc3c2c1CC3,80% (active)
9,CSC1=C(CCC(C)CCCC(C)CCCC(C)CCCC(C)CCCC(C)CCCC(C)C)C(=O)c2sccc2C1=O (configuration not stated),-1.45%
10,O=CNC1CCCCC1c1ccc(C2CCCCC2NC=O)cc1 (configuration not stated),-2.35%
11,Nc1ccccc1OCCOCCOc1ccccc1N,-8.45%
12,CC1C2=C(CCCC2=O)O/C1=N\O (configuration not stated),-0.85%
13,COc1ccccc1C(O)c1ccccc1 (configuration not stated),15.3%
14,O=C(CCc1nnc2s/c(=C\c3ccccc3)c(=O)n12)Nc1cc(Cl)ccc1Cl,-18.4%
15,Cc1ccc2ccccc2[n+]1CC(=O)c1ccc2c(c1)OCO2,-0.6%
16,CC1(C)OC(=O)C(=Cc2ccc(O)cc2)C(=O)O1,-34.5%
17,COC(=O)C(C)(NC(=O)C(CC(=O)OC(C)(C)C)NC(=O)OC(C)(C)C)c1ccccc1 (configuration not stated),46.5%
